Results on 23 molecules are retold here after PubChem BioAssay (NCATS).

Several values for one entry are separate records, joined by “and”; a condition that tells them apart may be missing. Identical values can stand only once. Inconclusive results are not listed. A call without a number means that no potency is given here. A number with no mark means an inactive call. Activity calls are given as the source filed them. Calls come from the whole dose curve; as a rule, active = well fitted curve in the direction sought with a large enough effect; inconclusive = small, poorly fitted or top-dose-only effect, or another doubt; inactive = no such curve, though single readings can be large; an effect the other way counts as inactive or inconclusive.

In one assay the test system is Tov112D. The assay is described as follows: Primary qHTS to identify gynecologic anti-cancer compounds using libraries of approved drugs and bioactive compounds (AID 1345084). Note: nearly all actives have a fitted effect of over 55% in size. The conditions noted are these: Gynecologic cancer cell panel viability, ATPlite luminescence, 48 h; series mostly up to 57.5 µM. The gist of the method:
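Cell viability after 48 h drug treatment, ATPlite luminescence readout; five doses.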
Background: Quantitative high-throughput screening tests each substance at several concentrations.
Regarding `CC(CC(C(N)=O)(c1ccccc1)c1ccccc1)N(C)C` (configuration not stated), the Potency entry was “inactive”. As to `CCO[C@H]1O[C@@H]2OC3(C)CC[C@H]4[C@H](C)CC[C@@H]([C@H]1C)[C@@]24OO3`, the Potency entry is “inactive”. With `C[C@]12CC[C@H]3[C@@H](CCC4=CC(=O)CC[C@@]43C)[C@@H]1CC[C@@H]2C(=O)O`, the Potency entry is “inactive”. In the case of `Nc1ccc(Cl)cc1C(=O)c1ccccc1F`, the Potency entry was “inactive”. Still for that read-out and setting: for `Oc1ccc2[nH]cc(CCCCN3CC=C(c4ccccc4)CC3)c2c1` the value was “inactive”. Consider `CCc1ccc(C2CCNCC2)cc1`, for which the Potency entry was “inactive”.

Turning to `CCOC(C(=O)OCCN(C)C)(c1ccccc1)c1ccccc1`, the Potency result is “inactive”.

Consider `ClCc1cccc(Cl)c1`, for which the Potency result is “inactive”.

Take `C[C@]12CC[C@H]3[C@@H](CCC4=CC(=O)CC[C@@H]43)[C@@H]1CC[C@@H]2O`: the Potency result is “inactive”.

For the molecule `O=C1NCN(c2ccccc2)C12CCN(CCCOc1ccc(F)cc1)CC2`, the Potency entry was “inactive”. Same read-out and setting: under `CCN(Cc1ccc(Cl)nc1)/C(=C/[N+](=O)[O-])NC` stands “inactive”.

As to `Nc1ccccc1C(=O)OCC(O)CO` (configuration not stated), the Potency result is “inactive”. Still for that read-out and setting: for `CCOC(=O)C(c1c(O)c2ccccc2oc1=O)c1c(O)c2ccccc2oc1=O` the value was “inactive”.

With `O=c1[nH]c2cc(Cl)ccc2n1C1CCNCC1`, the Potency result was “inactive”. Consider `CCOC(=O)c1ncn2c1CN(C)C(=O)c1c(I)cccc1-2`, for which the Potency result was “inactive”. Same read-out and setting: under `O=C(CBr)Nc1ccc(Cl)cc1C(=O)c1ccccc1F` stands “inactive”; under `CC(C(O)c1ccccc1)N(C)C/C=C/c1ccccc1` (configuration not stated), “inactive”; under `CN1CCC(N(Cc2ccccc2)c2ccccc2)CC1`, “inactive”.

System in the next assay: not listed separately
The experiment in a line: Drug repurposing screens with cells derived from glioblastoma tumor samples (AID 1345199). Note: nearly all actives have a fitted effect of over 40% in size. Note: potency is the fitted concentration of half-maximal effect. Conditions: GBM patient neurospheres viability, ATP luminescence, 48 h; at 45.9 µM (top of the series); tumour line B. The gist of the method: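 Four patient lines of CD133+ GBM neurospheres were screened at several concentrations; hits were retested in those lines plus three slower-growing GBM lines, using 48-hour treatment and ATP-based viability.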
Regarding `C[C@]12CC[C@H]3[C@@H](CC=C4C[C@@H](O)CC[C@@]43C)[C@@H]1CC[C@@H]2O`, the activity, negative = cell killing was -14.5%. The same measure, in the same setting: under `CN1CCc2cc(Cl)c(O)cc2[C@H]2c3ccccc3CC[C@@H]21` stands -22.7%. Take `C[C@]12CC[C@H]3[C@@H](CCC4=CC(=O)CC[C@@H]43)[C@@H]1CC[C@@H]2O`: the activity, negative = cell killing was 2.47% and -10.2%. Take `CCN(Cc1ccc(Cl)nc1)/C(=C/[N+](=O)[O-])NC`: the activity, negative = cell killing is -9.68%.

The same assay, now with this note: GBM patient neurospheres viability, ATP luminescence, 48 h; tumour line A.
Turning to `C[C@]12CC[C@H]3[C@@H](CC=C4C[C@@H](O)CC[C@@]43C)[C@@H]1CC[C@@H]2O`, the Potency is 11.2 µM (active). On the same count and under the same terms, for `COP(=O)(OC)OC=C(Cl)Cl` the value was 7.08 µM (active). The same measure, in the same setting: under `Clc1ccc(CSC(Cn2ccnc2)c2ccc(Cl)cc2Cl)cc1` (configuration not stated) stands 2.24 µM (active); under `CC[C@H]1C[C@H]2[C@@H]3CCC4=CC(=O)CC[C@@H]4[C@H]3CC[C@]2(C)[C@H]1O`, 10 µM (active); under `CN1CCc2cc(Cl)c(O)cc2[C@H]2c3ccccc3CC[C@@H]21`, 11.2 µM (active).
